Assay outcomes as filed in PubChem BioAssay.
The entries come from a sample that favours hits as a whole.
ST2 inh: inhibitors of human ST2 (IL1RL1) binding to IL-33, primary screen, biochemical, AlphaLISA. AlphaLISA ST2-Fc/biotin-IL-33 interaction, 1 h. inhibition, % for hits at 17 µM. actives 2.3% (n = 78,000). AID 1259354, 2018; in the data active = inhibition above about 30%
Target sequence (Q01638 whole entry, looked up): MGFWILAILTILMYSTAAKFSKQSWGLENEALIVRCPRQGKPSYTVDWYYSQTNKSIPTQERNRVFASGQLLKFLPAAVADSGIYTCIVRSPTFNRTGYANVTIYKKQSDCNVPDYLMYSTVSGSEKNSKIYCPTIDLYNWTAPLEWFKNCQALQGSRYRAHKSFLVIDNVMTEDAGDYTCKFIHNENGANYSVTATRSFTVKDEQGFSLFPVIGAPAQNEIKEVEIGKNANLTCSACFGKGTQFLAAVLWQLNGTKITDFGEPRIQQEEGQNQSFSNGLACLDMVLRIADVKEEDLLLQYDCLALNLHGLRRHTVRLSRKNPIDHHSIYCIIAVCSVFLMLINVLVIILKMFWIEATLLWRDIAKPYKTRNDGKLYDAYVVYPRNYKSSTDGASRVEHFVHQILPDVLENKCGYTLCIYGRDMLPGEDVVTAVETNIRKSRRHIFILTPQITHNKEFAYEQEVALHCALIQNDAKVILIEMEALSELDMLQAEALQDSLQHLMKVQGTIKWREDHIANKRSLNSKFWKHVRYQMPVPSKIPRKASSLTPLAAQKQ
* marks the source's active call; other numbers are inactive results.

Screening Cc1ccccc1CSc1nc2n(n1)C(c1cccs1)C1=C(CCCC1=O)N2 (stereo unspecified) returned ST2 inh inactive.
For COc1cc(OC)c(OC)cc1CN1CCN(C(=O)c2cc(OC)c(OC)c(OC)c2)CC1 the results were ST2 inh inactive.
Screening Cc1[nH]n(-c2ccccc2)c(=O)c1C1=c2cc(Br)cc(C)c2=NC1=O returned ST2 inh inactive.
For O=C(O)c1ccc2c(c1)C(=O)N(CCCCO)C2=O the results were ST2 inh inactive.
`COc1ccc(/C=C(\C#N)c2ccc([N+](=O)[O-])cc2)c(OC)c1` gave ST2 inh 48%*.
`Cc1cc(C)c(/C=C/C(=O)c2cccs2)c(C)c1` gave ST2 inh 44%*.
CS(=O)(=O)N1CCN(c2ccc([N+](=O)[O-])c(NCCN3CCOCC3)c2)CC1 was read as ST2 inh inactive.
COc1ccc(-c2noc([C@@H]3C[C@H](NS(=O)(=O)c4cccs4)CN3C)n2)cc1 was read as ST2 inh 41%*.
Screening CC(C)C(NS(=O)(=O)c1cccs1)C(=O)NC1CCCCCC1 (stereo unspecified) returned ST2 inh inactive.
For CCC(CC)n1ncc(C)c1NC(=O)c1cc(C)nc(C)n1 the results were ST2 inh inactive.
For O=C1CCC(C(=O)N2CCCCCCC2)CN1CCc1ccccc1 (stereo unspecified) the results were ST2 inh inactive.
Screening Cc1cccn2c(=O)c3cc(C(=O)NCC4CCCO4)c(=N)n(CCCn4ccnc4)c3nc12 (stereo unspecified) returned ST2 inh inactive.
Cc1cc(C)[n+]2c(c1C#N)SCC2C(Br)c1ccccc1 (stereo unspecified) was read as ST2 inh 58%*.
O=C(O)CCCNCc1ccc(Cl)cc1 was read as ST2 inh inactive.
For Cc1cc(=O)oc(C)c1C(=O)N(C)Cc1ccccc1 the results were ST2 inh inactive.
`Cc1ncsc1CCCNC1CCC2(CCNCC2)CC1` gave ST2 inh inactive.
Screening CC(C)c1nnc2sc(CC3CN(C(C)C)CCO3)nn12 (stereo unspecified) returned ST2 inh inactive.
Screening COc1ccc(C2=Cc3cc(OC)c(OC)cc3/C(=C/c3ccc(OC)c(OC)c3)O2)cc1 returned ST2 inh inactive.
O=c1ccc(-c2ccc3ccccc3c2)c2n1C[C@H]1C[C@@H]2CN(S(=O)(=O)c2ccc(F)cc2)C1 was read as ST2 inh inactive.
`CCC(=O)N1CCc2cc(Br)cc(S(=O)(=O)NC3CCCCCC3)c21` gave ST2 inh inactive.
Screening Cc1nn(-c2ccccc2)c(C)c1[C@@H]1C=C[C@@H](NCc2ccc(F)cc2)C1 returned ST2 inh inactive.
`O=C(C1CC1)N1CCc2c(ncnc2N2CCC(O)(c3ccccc3)CC2)C1` gave ST2 inh inactive.
COc1ccc(N=Cc2c(O)n(-c3ccccc3C)c(=O)c3ccccc23)cc1OC was read as ST2 inh 48%*.
Screening Cc1ccc(-c2nc3ncccc3o2)cc1NC(=O)c1cccc(Br)c1 returned ST2 inh inactive.
O[C@@H]1C[C@@H](c2nc(-c3ccc4c(c3)OCO4)no2)N(C2CCOCC2)C1 was read as ST2 inh 33%*.
For O=C(O)c1cn(-c2ccccc2)nc1-c1ccccc1 the results were ST2 inh inactive.
For C=CCn1cc(C(=O)N(C)Cc2ccccc2)c(=O)c2cc(S(=O)(=O)N(CC)CC)ccc21 the results were ST2 inh inactive.
Screening COc1cccc(C(=O)Nc2c3c(nn2-c2ccc(C)cc2)CS(=O)C3)c1OC (stereo unspecified) returned ST2 inh inactive.
Cc1cc(OC(C)C(=O)N2CCc3ccccc32)ccc1Cl (stereo unspecified) was read as ST2 inh inactive.
Screening Cc1cc(C)nc(NC(=O)c2ccccc2F)c1 returned ST2 inh 30%*.
`CC(=O)N1c2ccccc2NC2=C(C(=O)CCC2)C1c1ccc(C)cc1` (stereo unspecified) gave ST2 inh inactive.
Screening O=C(CN1CCCCCC1)N1CCCc2c1c(=O)oc1ccc(OCc3ccccc3)cc21 returned ST2 inh 30%*.
Screening COCC(=O)Nc1ncc(S(=O)(=O)c2ccc([N+](=O)[O-])cc2)s1 returned ST2 inh 38%*.
`CCCC1=C(C(=O)OCC)C(c2ccccc2Cl)C(C#N)=C(SC)N1` (stereo unspecified) gave ST2 inh inactive.
CCN1CC(CN(C)Cc2cn(-c3ccccc3)nc2-c2ccc(OC)cc2F)CC1=O (stereo unspecified) was read as ST2 inh inactive.
For COc1ccc(NC(=O)CNS(=O)(=O)c2ccc(Br)s2)cc1 the results were ST2 inh inactive.
For O=C(COc1cccc(C(F)(F)F)c1)Nc1ccc2c(c1)CCC2 the results were ST2 inh inactive.
Screening O=C1C=CC(=O)C(C2=C3C(=O)N(CCc4ccccc4)CC(=O)N3CCC2)=C1 returned ST2 inh 38%*.
O=C(O)CN1C(=O)c2ccc(Br)cc2C1=O was read as ST2 inh inactive.
For COc1ccc(Nc2cc(C)nc(-c3ccccc3)n2)cc1 the results were ST2 inh inactive.
For O=C(CSc1nnc2c(n1)[nH]c1ccccc12)N=C1NC(=O)CS1 the results were ST2 inh inactive.
`COc1cccc(-c2nc3cc(N=Cc4cccc(OC)c4O)ccc3o2)c1` gave ST2 inh inactive.
Screening CCOC(=O)Oc1c(Cl)cc2oc(=O)sc2c1Br returned ST2 inh 32%*.
For Cc1cc(Br)ccc1NC(=O)CCc1ccccc1 the results were ST2 inh inactive.
Screening CCN(CC)C(=O)Cc1cn(C)c2ccccc12 returned ST2 inh inactive.
Screening N#Cc1ccccc1Cn1c(=O)n(CCC(=O)NCc2ccccc2)c(=O)c2sccc21 returned ST2 inh inactive.
For CC1=C(C(=O)OC2CCCCC2)C(c2cccnc2)n2c(nc3ccccc32)N1 (stereo unspecified) the results were ST2 inh inactive.
Cc1c(Br)cc(C(=O)NCCCN2CCOCC2)c(C)c1C was read as ST2 inh inactive.
COc1cccc(NC(=O)c2ccc(=O)n(Cc3ccc(F)cc3)c2)c1 was read as ST2 inh inactive.
For CC(C)C(NC(=O)C1CCC(C(C)(C)C)CC1)C(=O)NCc1cccnc1 (stereo unspecified) the results were ST2 inh inactive.
CC(C)(C)NC(=O)NCCc1nc2cccnc2n1Cc1ccccc1 was read as ST2 inh inactive.
Screening COc1ccc(N=Cc2c(O)cc(C)c(Cl)c2C)cc1 returned ST2 inh 43%*.
`CC(C(=O)N1CCN(c2cccc(Cl)c2)CC1)N1C(=O)c2ccccc2C1=O` (stereo unspecified) gave ST2 inh inactive.
`COc1ccc(N2CCN(Cc3cccnc3)CC2)cc1` gave ST2 inh inactive.
`CC(c1ccccc1)n1cnnc1CCc1ccccc1` (stereo unspecified) gave ST2 inh inactive.
For Cc1cccc(C)c1N=C1C(=O)Nc2ccc(Br)cc21 the results were ST2 inh inactive.
`Cc1ccc(N(C(=O)c2ccc(C(C)(C)C)cc2)C2C=CS(=O)(=O)C2)cc1C` (stereo unspecified) gave ST2 inh inactive.
Screening Cc1cc(C)c(NC(=O)CSc2ccccc2)c(C)c1 returned ST2 inh inactive.
COc1ccc(OC)c(NC(=O)c2cc3ccccc3o2)c1 was read as ST2 inh inactive.
